Source: PubChem BioAssay (NCI)
Compounds without any hit were thinned out: in the full panel of roughly 79,000, 15% have a hit. Rule as the data show it: active = growth inhibition above about 70%; inactive = the rest.

How the values were obtained:
[1] = NCI Yeast Anticancer Drug Screen. Data for the rad50 strain (AID 155);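 also: 0% = growth of vehicle-only cultures of the same strain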; settings: S. cerevisiae rad50 strain growth inhibition; at 50.0 µM; stronger effect = higher value
Outline: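 Relative growth inhibition (compound vs vehicle) was measured in yeast with a defined repair-gene alteration.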

[2] = NCI Yeast Anticancer Drug Screen. Data for the mec2-1 strain (AID 157); settings: S. cerevisiae mec2-1 strain, at 50.0 µM, stronger effect = higher value
Outline: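 Yeast mec2-1 mutant treated with compound. Readout: growth inhibition vs vehicle controls.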

[3] = NCI Yeast Anticancer Drug Screen. Data for the sgs1 mgt1 strain (AID 161);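 also: 0% = growth of cultures given vehicle only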; settings: S. cerevisiae sgs1 mgt1 strain, at 50.0 µM, stronger effect = higher value
Outline: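 Mutant yeast exposed to compound; growth scored against vehicle-only wells.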

[4] = NCI Yeast Anticancer Drug Screen. Data for the cln2 rad14 strain (AID 165);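 also: 0% = growth equal to vehicle treated cultures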; settings: S. cerevisiae cln2 rad14 strain, at 50.0 µM, stronger effect = higher value
Outline: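 cln2 rad14 yeast strain; compound exposure; growth inhibition read vs vehicle controls.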

[5] = NCI Yeast Anticancer Drug Screen. Data for the bub3 strain (AID 167); settings: S. cerevisiae bub3 mutant strain, at 50.0 µM, stronger effect = higher value
Outline: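 Screening used yeast with an engineered genetic alteration affecting cell cycle control. Compound-exposed cultures were compared with vehicle cultures, and reduced growth was taken as inhibition.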

[6] = NCI Yeast Anticancer Drug Screen. Data for the mlh1 rad18 strain (AID 175); settings: S. cerevisiae mlh1 rad18 strain growth inhibition; at 50.0 µM; stronger effect = higher value
Outline: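 Yeast w/ defined DNA-repair lesions; compound exposure; growth vs vehicle controls → % inhibition.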

Measured: growth inhibition

O=C1OC2CC3CC2C1C3C(=O)N1CCCCC1 (stereo unspecified)
inactive: [1] 11.5% | [2] -1.6% | [3] -8.15% | [4] -33% | [5] -9.65% | [6] -5.4%

CC(C)(C)c1ccccc1OC(=O)Nc1ccc(F)cc1
inactive: [1] 3.65% | [2] 7.1% | [3] 7.4% | [4] -14.2% | [5] 19.1% | [6] -3.7%

O=C(Nc1cccc([N+](=O)[O-])c1)Nc1ccccc1F
inactive: [1] 11.7% | [2] 10% | [3] 14.1% | [4] 10.5% | [5] 19.2% | [6] 9.55%

CCNC(=S)N/N=C/c1cc(OC)ccc1O
inactive: [1] -11.7% | [2] 23.4% | [3] 0.2% | [4] 11% | [5] 23.1% | [6] -13.9%

CCOC(=O)c1cnc2ccccc2c1
inactive: [1] 3.65% | [2] 6.8% | [3] 5.95% | [4] -44.9% | [5] -1.15% | [6] 3.3%

S=C1CSc2c(cnc3ccccc23)N1
inactive: [1] -4.05% | [2] -6% | [3] 7% | [4] 18.8% | [5] 18.2% | [6] 6.95%

O=C(O)C(Cc1ccccc1)NS(=O)(=O)Cc1ccccc1 (stereo unspecified)
inactive: [1] -14.1% | [2] -8.45% | [3] -4.5% | [4] -4.9% | [5] -8.2% | [6] -2.15%

Cc1ccc(S(=O)(=O)NC(=O)N(Cc2ccccc2)C(C)(C)C)cc1
inactive: [1] 3.4% | [2] 20.4% | [3] 16.1% | [4] -0.15% | [5] 14.2% | [6] 16.9%

Cc1ccc(S(=O)(=O)n2nc(C3OC(CO)C(O)C3O)c(O)c2C(N)=O)cc1 (stereo unspecified)
inactive: [1] -36.5% | [2] 16.6% | [3] -14.8% | [4] 38.1% | [5] -3% | [6] 22.8%

CCOC(=O)/C(F)=C/c1ccc(C)cc1
inactive: [1] 20.6% | [2] -8.55% | [3] 3.85% | [4] 11.1% | [5] 0.15% | [6] 8.4%

Cc1cc[n+](C(C)CCC(C)[n+]2ccc(C)cc2)cc1 (stereo unspecified)
inactive: [1] 25.2% | [2] 20.5% | [3] 42.5% | [4] 27% | [5] 14.2% | [6] 11.8%

CCCCNC(C)(C)CSS(=O)(=O)O
inactive: [1] -12.9% | [2] -23.3% | [3] -22.2% | [4] -59.8% | [5] 4.1% | [6] -14.6%

CCCCC(CC)(CC(=O)O)CC(=O)O
inactive: [1] 10.4% | [2] 9.85% | [3] 12.3% | [4] -14.8% | [5] 7.85% | [6] 7.1%

COC(CC(=O)O)CC(C)CC(C)(C)C (stereo unspecified)
inactive: [1] 48.5% | [2] 15.8% | [3] 38% | [4] 18.9% | [5] 24.9% | [6] 40.1%

CCOc1ccc(Nc2ccc3c(O)cc(S(=O)(=O)O)cc3c2)cc1
inactive: [1] 0.9% | [2] -7.35% | [3] -5.75% | [4] -20.4% | [5] 38.5% | [6] 12.8%

C1CCOC2(CCC3(CC2)OCCCCO3)OC1
inactive: [1] -16.5% | [2] 2.55% | [3] -18.2% | [4] -44.2% | [5] -10.2% | [6] -39.4%

CCCCc1c2c(nn1C(C)=O)C(=O)C=C(Nc1ccccc1)C2=O
inactive: [1] 21.8% | [2] 21.8% | [3] 19.7% | [4] -7.65% | [5] 4.7% | [6] 9.5%

O=C(Cc1ccccc1)NNC(=O)Nc1ccccc1
inactive: [1] 4% | [2] -3.6% | [3] 9.4% | [4] -26.6% | [5] 2.5% | [6] 1.05%

C=C(Cl)C(=O)O
inactive: [1] -11.3% | [2] -20.2% | [3] 18.9% | [4] -0.55% | [5] -25.4% | [6] -7.55%

CCOc1ccccc1NC(=O)Nc1ccccc1Cl
inactive: [1] -0.1% | [2] -2.15% | [3] 23.1% | [4] -18.3% | [5] 7.5% | [6] 21.3%

O=C(Nc1ccccc1)C1CC2C=CC1C2 (stereo unspecified)
inactive: [1] 2.3% | [2] -4.3% | [3] 4% | [4] -3.9% | [5] -7.3% | [6] 1.55%

CC(C)(C)CC(C)(C)c1cc2c(O)c(c1)Cc1cc(C(C)(C)CC(C)(C)C)cc(c1O)Cc1cc(C(C)(C)CC(C)(C)C)cc(c1O)Cc1cc(C(C)(C)CC(C)(C)C)cc(c1O)Cc1cc(C(C)(C)CC(C)(C)C)cc(c1O)Cc1cc(C(C)(C)CC(C)(C)C)cc(c1O)C2
inactive: [1] 7.4% | [2] 3.05% | [3] 18.4% | [4] 18.9% | [5] 4.95% | [6] 9.55%

CSc1nc(NC2OC(CO)C(O)C(O)C2O)c(C=O)c(=O)n1C (stereo unspecified)
inactive: [1] 10% | [2] -0.8% | [3] 10.3% | [4] 4% | [5] 2.45% | [6] 7.75%

CC(=O)ON=C(C1CC1)C1CC1
inactive: [1] -6% | [2] 3.5% | [3] -6.4% | [4] 4.3% | [5] -13% | [6] -3.3%

CNn1c(-c2ccccc2)n[nH]c1=O
inactive: [1] 6.65% | [2] 2.85% | [3] 11.4% | [4] 26.2% | [5] 6.45% | [6] 19.4%

CC(=O)Nc1nnc(SCc2ccccc2)s1
inactive: [1] 9% | [2] 6.35% | [3] -4.4% | [4] -10% | [5] 3.4% | [6] -20.6%

CC(C)(C)OC(=O)N1CCCC1C(=O)NC(c1ccccc1)c1ccccc1 (stereo unspecified)
inactive: [1] -35.1% | [2] -56.5% | [3] -37.5% | [4] -18.9% | [5] -13.4% | [6] -40.1%

Nc1n[nH]c(CCCCc2nc(N)n[nH]2)n1
inactive: [1] -23.2% | [2] -24.4% | [3] -2.55% | [4] -39.8% | [5] -4.25% | [6] -1.9%

COc1cc2[nH]c(-c3ccccc3)cc(=O)c2c(OC)c1OC
inactive: [1] -11.3% | [2] -3.65% | [3] -8% | [4] 0.25% | [5] 8.85% | [6] 3.35%

CCCCCCCCCCCCCCCCSC(=N)N
inactive: [1] 25.2% | [2] 21.2% | [3] 55.8% | [4] 14.1% | [5] 40% | [6] 38%

Cc1c2c([nH]c(=O)c1C)C=CC(Br)C2Br (stereo unspecified)
inactive: [1] -0.7% | [2] 0.55% | [3] 1.5% | [4] 3.2% | [5] 0.2% | [6] 6.95%

COc1ccc(NC(=S)Nc2ccccc2)cc1
inactive: [1] 4.8% | [2] -36.8% | [3] -22.6% | [4] -46.9% | [5] -21.8% | [6] -8.4%

CN1C(=S)C2=C(c3ccccc3)N(C)C(=S)C2=C1c1ccccc1
inactive: [1] 6% | [2] -6.15% | [3] 10.5% | [4] 28.9% | [5] -2.3% | [6] 26.1%

O=c1cc(-c2ccc(Cl)cc2)oc(-c2ccc(Cl)cc2)c1
inactive: [1] 5.5% | [2] -7.65% | [3] 4.05% | [4] -35.9% | [5] 0.7% | [6] 2.8%

COC(=O)c1ccc(O)c(CN(C)C)c1
inactive: [1] 26.6% | [2] -10.6% | [3] 6.6% | [4] 3.4% | [5] -15.1% | [6] 18.8%

N/N=C(/C(=O)Nc1cccc(Cl)c1)C(C(=O)c1ccc(O)cc1O)C1OC(=O)c2ccccc21 (stereo unspecified)
inactive: [1] -17.4% | [2] -14.3% | [3] -8.1% | [4] 0.85% | [5] 6.1% | [6] 20.1%

C/C(=N\NC(=O)c1ccccc1O)c1cccc(/C(C)=N/NC(=O)c2ccccc2O)n1.O=S(=O)([O-])[O-].[Fe+2]
inactive: [1] 11.4% | [2] 38.8% | [3] 39.5% | [4] -0.9% | [5] 0.65% | [6] 40.7%

CC(=O)Cc1ccc2[nH]c(C)cc(=O)c2c1
inactive: [1] -2.15% | [2] 5.25% | [3] -0.2% | [4] -34.4% | [5] -7.15% | [6] 4.55%

COC(=O)/C(=N\N)C(C(=O)C(=O)Nc1nc(=S)[nH][nH]1)c1nc2ccc([N+](=O)[O-])cc2[nH]c1=O (stereo unspecified)
inactive: [1] 2.3% | [2] -7.65% | [3] 10.1% | [4] 11.7% | [5] 29% | [6] 22.6%

CN1NC(=O)SC(=O)c2ccccc2C1=O
inactive: [1] -16.4% | [2] 22% | [3] 0.1% | [4] -12.1% | [5] 0.15% | [6] 0.65%

CCCCCCNC(=O)NC
inactive: [1] -2.3% | [2] -11.5% | [3] -16.8% | [4] -36.2% | [5] -21.1% | [6] -7.05%
